Measured values reported in PubChem BioAssay (Tox21).
Results filed as inconclusive are left out. Where a call stands in place of a potency, no number is given. Calls of active or inactive are those of the source. Calls follow the shape of the dose curve; as a rule, active = well fitted activation curve with a large enough effect in the repeat runs; inconclusive = weak or mixed curves; inactive = flat fitted curve, though single readings scatter.

Assay: A CellTox Green Cytotoxicity Assay to monitor cytotoxicity in HEK293 cells - 16 hour (AID 1224888); also: nearly all actives have a fitted effect of over 35% in size
Conditions: CellTox Green fluorescence; series mostly up to 76.8 µM
From the text: National Center for Advancing Translational Sciences [NCATS]
NIH Chemical Genomics Center [NCGC]
U.S. Environmental Protection Agency [EPA]
National Institutes of Environmental Health Sciences [NIEHS]
National Toxicology Program [NTP]
Cell-based models are critical for drug discovery. Determining the natural cytotoxic effects resulting from test compounds is an essential research activity. A CellTox Green Cytotoxicity Assay to monitor cytotoxicity in real time of continues cell culture during 40 hours of the compound treatment was used to screen Tox21 10K library compounds in Hek293 cells. CellTox Green Cytotoxicity Assay is a nonlytic, homogeneous, biofluorescent method to measure cytotoxicity in cell culture after experimental manipulation. The assay system uses a proprietary asymmetric cyanine dye that is excluded from viable cells but preferentially stains the dead cell's DNA. […] Viable cells produce no appreciable increases in fluorescence. Therefore, the fluorescence signal produced by the binding interaction with dead cell DNA is proportional to cytotoxicity.
The mixture of Hek293 cell suspension and reagents were dispensed at 600cells/6 ul/well in 1536-well tissue culture treated black solid bottom plates using a Multidrop dispenser. After the assay plates were incubated at a 37 C/5% CO2 incubator for 5 hours, 23 nL of compounds dissolved in DMSO, positive and negative controls was transferred to the assay plate by a pintool work station. The plates were incubated at 37 C for 40 hours. The fluorescence intensity were measured at 0h, 8h, 16h, 24h, 32h and 40h time points using ViewLux plate reader during compound treatment.

SMILES | Potency
O=C(NC(=O)c1cc(F)c(F)cc1Cl)Nc1cc(F)ccc1N1CCC(C(=O)O)CC1 | inactive
CCCC(C)(COC(N)=O)COC(=O)NC(C)C (stereo not given) | inactive
CCCCC(CC)COC(=O)c1c(Br)c(Br)c(Br)c(Br)c1C(=O)OCC(CC)CCCC (stereo not given) | inactive
OCCSSCCO | inactive
O=C(O)COc1cc(Cl)c(Cl)cc1Cl | inactive
COc1ccccc1N1CCNCC1 | inactive
C=CCSSCC=C | inactive
CCOP(=S)(S)OCC | inactive
CC[N+]1(C)CCCC(OC(=O)C(O)(c2ccccc2)c2ccccc2)C1 (stereo not given) | inactive
CCOP(=O)(SC(C)CC)N1CCSC1=O (stereo not given) | inactive
C1CS1 | inactive
CCOC(=O)c1cn2nc(OP(=S)(OCC)OCC)cc2nc1C | inactive
CN1C(=O)CN=C(c2ccccc2)c2cc([N+](=O)[O-])ccc21 | inactive
CCCCC#N | inactive
O=C(O)CCCOc1ccc(Cl)cc1Cl | inactive
COc1cc(CC(C)N)c(OC)cc1Br (stereo not given) | inactive
CCCCNC(=O)OCC#CI | inactive
c1ccc2c(c1)sc1ccccc12 | inactive
O=C1c2ccccc2C(=O)N1SC(Cl)(Cl)Cl | inactive
OC[P+](CO)(CO)CO | inactive

SMILES | Potency
CC(C)(C)N(NC(=O)c1ccc(Cl)cc1)C(=O)c1ccccc1 | inactive
O=[N+]([O-])O[C@H]1CO[C@H]2[C@@H]1OC[C@H]2O[N+](=O)[O-] | inactive
c1ccc2c(c1)-c1cccc3cccc-2c13 | inactive
Nc1ccccc1C(=O)OCC(O)CO (stereo not given) | inactive
O=C1CC[C@@]2(O)[C@H]3Cc4ccc(O)c5c4[C@@]2(CCN3CC2CC2)[C@H]1O5 | inactive
C=CCN1C[C@H](C)N([C@H](c2ccc(C(=O)N(CC)CC)cc2)c2cccc(OC)c2)C[C@H]1C | inactive
N#CC1(N=NC2(C#N)CCCCC2)CCCCC1 | inactive
C[Si](Cn1cncn1)(c1ccc(F)cc1)c1ccc(F)cc1 | inactive
CN(C1CCCCC1)C1CCCCC1 | inactive
CCCCCCCCCCCCN(C)C | inactive
COc1cc(CC#N)cc(OC)c1OC | inactive
CCCN(CCC)c1c([N+](=O)[O-])cc(C(C)C)cc1[N+](=O)[O-] | inactive
C[N+]1(CCC(C(N)=O)(c2ccccc2)c2ccccc2)CCCCC1 | inactive
O=S(=O)(c1ccccc1)c1ccccc1 | inactive
c1ccc2sc(SNC3CCCCC3)nc2c1 | inactive
CC(C)(C)OOC(C)(C)CCC(C)(C)OOC(C)(C)C | inactive
CC(C)(C)NCC(O)c1ccccc1Cl (stereo not given) | inactive
OCCCl | inactive
C=CC(=O)OCC | inactive
C=CCOC(=O)C(C)(C)OC(=O)c1cc(-n2c(=O)cc(C(F)(F)F)n(C)c2=O)ccc1Cl | inactive
